Results taken from PubChem BioAssay AID720597 (Broad Institute, 2013).
Measured potencies and affinities stand elsewhere. Active and inactive are the calls of the source.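 Rule for the calls: active = fitted half-maximal dose no more than twice the top valid tested dose, for compounds that lower signal; inconclusive = fit invalid, or curve flat with activity between -70 and -30; inactive = potency past limit, curve flat within ±30, or signal increasing.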

The compounds below were run against NAD-dependent protein deacylase sirtuin-5, mitochondrial (Homo sapiens) (UniProt Q9NXA8) (assay: blockers of sirtuin-5 peptide desuccinylation – biochemical, fluorescence imaging, cherry-pick, set 6, dose response (AID 720597;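 note: lower AMC signal can also come from blocking the trypsin step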)). Conditions: Purified SirT5, succinyl-peptide-AMC/trypsin fluorescence; series mostly up to 15 µM.
NAD-dependent protein deacylase sirtuin-5, mitochondrial (Homo sapiens), sequence (Q9NXA8 whole entry, looked up): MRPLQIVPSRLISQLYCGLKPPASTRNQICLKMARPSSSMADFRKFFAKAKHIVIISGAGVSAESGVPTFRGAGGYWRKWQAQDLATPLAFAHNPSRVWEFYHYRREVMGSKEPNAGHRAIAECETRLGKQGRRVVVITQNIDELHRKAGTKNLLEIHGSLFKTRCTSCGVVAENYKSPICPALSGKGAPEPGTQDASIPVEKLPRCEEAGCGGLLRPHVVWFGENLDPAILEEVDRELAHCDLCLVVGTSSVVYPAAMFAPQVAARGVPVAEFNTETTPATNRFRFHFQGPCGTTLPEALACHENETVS

outcome, inactive:
C[C@H]1CCCCO[C@H](CN(C)S(=O)(=O)c2ccc(Cl)cc2)[C@@H](C)CN([C@@H](C)CO)C(=O)c2cc(NS(=O)(=O)c3ccccc3)ccc2O1
CC(C)CC#Cc1ccc2c(c1)O[C@H](CN(C)S(=O)(=O)c1cccc(F)c1)[C@@H](C)CN([C@@H](C)CO)S2(=O)=O
C[C@@H]1CN([C@H](C)CO)C(=O)Cc2cc(NC(=O)Nc3ccc(F)cc3)ccc2O[C@H]1CN(C)C
C[C@H]1CN([C@@H](C)CO)C(=O)Cc2cc(NC(=O)Nc3ccc(F)cc3)ccc2O[C@H]1CN(C)C
C[C@H](CO)N1C[C@H](C)[C@H](CN(C)S(=O)(=O)c2cccs2)Oc2c(NC(=O)C3CCCCC3)cccc2C1=O
CNC[C@H]1Oc2ccc(NC(=O)Nc3ccc(F)cc3)cc2CC(=O)N([C@H](C)CO)C[C@H]1C
O=C(CC1CC1)N1[C@@H](CO)[C@@H]2c3ccccc3N(S(=O)(=O)c3ccc(F)cc3)C[C@@H]21
C[C@@H]1CN([C@@H](C)CO)C(=O)c2cc(NC(=O)C3CC3)ccc2O[C@@H]1CN(C)S(=O)(=O)c1cn(C)cn1
C[C@@H]1CN([C@@H](C)CO)S(=O)(=O)c2ccc(C#CC3CC3)cc2O[C@@H]1CN(C)Cc1ccccc1F
CCCNC(=O)N1[C@H](CO)[C@@H](c2ccccc2)C12CN(C(=O)CC1CC1)C2
CC(C)(C)NC(=O)CSc1nnc(-c2ccco2)n1-c1ccccc1
C[C@H](CO)N1C[C@H](C)[C@H](CN(C)S(=O)(=O)c2ccc(F)cc2)Oc2cc(C#Cc3ccc(F)cc3)ccc2S1(=O)=O
CCN1[C@@H]2c3ccc(-c4cccc(F)c4)c(=O)n3C[C@@H]2[C@@H](CO)[C@@H]1C(=O)N[C@H](C)c1ccccc1
COc1ccc(CN2C[C@@H](O)COC[C@H]3O[C@H](CC(=O)NCCN4CCCC4)CC[C@@H]32)cc1
O=C(C[C@H]1C[C@@H]2c3cc(NC(=O)C4CCC4)ccc3O[C@@H]2[C@@H](CO)O1)NCc1ccc(-c2ccccc2)cc1
Cc1ccccc1S(=O)(=O)N1CCCCN2[C@H](CO)[C@@H](c3ccc(-c4ccccc4)cc3)[C@@H]2C1
C[C@H]1CN([C@@H](C)CO)S(=O)(=O)c2ccc(C#CC3CC3)cc2O[C@@H]1CN(C)Cc1ccc(F)cc1
Cc1ccc(-c2ccc(C3[C@@H]4CN(S(=O)(=O)c5cccc(C)c5)C[C@H]3N4)cc2)cc1 (stereo not given in full)
C[C@H](O)C#Cc1ccc2c(c1)O[C@H](CN(C)Cc1ccc(-c3ccccc3)cc1)[C@H](C)CN([C@@H](C)CO)S2(=O)=O
CN(C)Cc1cn(CC[C@H]2CC[C@@H](NC(=O)Nc3ccccc3F)[C@@H](CO)O2)nn1
C[C@@H]1CN([C@@H](C)CO)C(=O)c2cc(NS(=O)(=O)c3ccc(Cl)cc3)ccc2O[C@@H](C)CCCCO[C@@H]1CN(C)Cc1ccc(C(F)(F)F)cc1
C[C@@H]1CN([C@@H](C)CO)C(=O)Cc2cc(NS(=O)(=O)c3ccc(Cl)cc3)ccc2O[C@H]1CN(C)Cc1ccc(Oc2ccccc2)cc1
C[C@H]1CN([C@@H](C)CO)C(=O)c2cccc(NS(=O)(=O)c3cn(C)cn3)c2O[C@H]1CN(C)Cc1ccc(Oc2ccccc2)cc1
CN(C)Cc1cn(CC[C@H]2CC[C@H](NS(=O)(=O)c3ccccc3)[C@H](CO)O2)nn1
O=C(CSc1nnc(-c2ccco2)n1-c1ccccc1)Nc1ccc(F)cc1
C[C@H](CO)N1C[C@H](C)[C@H](CN(C)Cc2ccc(Oc3ccccc3)cc2)Oc2ccc(NC(=O)Cc3ccccc3)cc2C1=O
C[C@H]1CCCCO[C@@H](CN(C)Cc2ccc(C(F)(F)F)cc2)[C@@H](C)CN([C@@H](C)CO)C(=O)c2cc(NS(=O)(=O)c3ccc(F)cc3)ccc2O1
COc1cccc(NC(=O)N(C)C[C@@H]2Oc3cc(C#Cc4ccccc4)ccc3S(=O)(=O)N([C@H](C)CO)C[C@H]2C)c1
C[C@@H]1CN([C@@H](C)CO)C(=O)Cc2cc(NS(=O)(=O)c3ccc(Cl)cc3)ccc2O[C@@H]1CN(C)CC1CCCCC1
Cc1noc(C)c1NC(=O)Nc1cccc2c1O[C@@H](CN(C)Cc1ccc(Oc3ccccc3)cc1)[C@H](C)CN([C@@H](C)CO)C2=O
